In PubChem BioAssay (NCATS):
Records with an inconclusive call do not appear. A call without a number means that no potency is given here. Calls of active or inactive are those of the source. The call rests on the fitted dose curve; in most records, active means well fitted inhibition curve with a large enough effect; inconclusive means small, poorly fitted or top-dose-only effect; inactive means flat fitted curve, though single readings scatter.

Legend:
Experiment in all cases: qHTS profiling for inhibitors of Plasmodium falciparum proliferation (AID 504749); further: nearly all actives have a fitted effect of over 60% in size
Conditions in all cases: P. falciparum in erythrocytes, SYBR Green DNA, 72 h; series mostly up to 28.7 µM
[1] = test system: JCK
Method in brief: (§1)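 Fluorescence of SYBR Green-bound parasite DNA, read at 485/535 nm, served as the growth measure. Infected erythrocytes were cultured with compound 72 h; artemisinin (0.29 uM) and DMSO wells defined the normalization range.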

[2] = test system: N140
Method in brief: as §1

[3] = test system: P93_24
Method in brief: as §1

[4] = test system: P94_40
Method in brief: as §1

[5] = test system: PAD
Method in brief: as §1

[6] = test system: PC15
Method in brief: as §1

[7] = test system: PC26
Method in brief: as §1

[8] = test system: PC49
Method in brief: as §1

[9] = test system: SC27B
Method in brief: as §1

[10] = test system: TAB109
Method in brief: as §1
Potency means the concentration at half of the fitted maximal effect.

Question: For `Cc1cc2nc3c(=O)[nH]c(=O)nc-3n(CC(O)C(O)C(O)CO)c2cc1C` (configuration not stated), which outcome [1] is on record?
Answer: inactive

Question: What about the Potency [2] of the same molecule?
Answer: inactive

Question: And the Potency [3]?
Answer: inactive

Question: And the Potency [4]?
Answer: inactive

Question: And the Potency [5]?
Answer: inactive

Question: And the outcome [6]?
Answer: inactive

Question: And the Potency [7]?
Answer: inactive

Question: What about the outcome [8] of the same molecule?
Answer: inactive

Question: What about the Potency [9] of the same molecule?
Answer: inactive

Question: What about the Potency [10] of the same molecule?
Answer: inactive

Question: Which results are given for `CS(=O)(=O)c1ccc(C2=C(c3ccccc3)C(=O)OC2)cc1`?
Answer: outcome [1]: inactive; Potency [2]: inactive; Potency [3]: inactive; Potency [4]: inactive; Potency [5]: inactive; outcome [6]: inactive; Potency [7]: inactive; outcome [8]: inactive; Potency [9]: inactive; Potency [10]: inactive

Question: Which outcome [1] does the source give for `O=C1C(CCC(O)c2ccc(F)cc2)C(c2ccc(O)cc2)N1c1ccc(F)cc1` (configuration not stated) here?
Answer: inactive

Question: And the Potency [2]?
Answer: inactive

Question: And the Potency [3]?
Answer: inactive

Question: What about the Potency [4] of the same molecule?
Answer: inactive

Question: And the Potency [5]?
Answer: inactive

Question: And the outcome [6]?
Answer: inactive

Question: What about the Potency [7] of the same molecule?
Answer: inactive

Question: What about the outcome [8] of the same molecule?
Answer: inactive

Question: What about the Potency [9] of the same molecule?
Answer: inactive

Question: What about the Potency [10] of the same molecule?
Answer: inactive

Question: What does the source list for `COc1cc2c(cc1OC)CC(=O)N(CCCN(C)C[C@H]1Cc3cc(OC)c(OC)cc31)CC2`?
Answer: outcome [1]: inactive; Potency [2]: inactive; Potency [3]: inactive; Potency [4]: inactive; Potency [5]: inactive; outcome [6]: inactive; Potency [7]: inactive; outcome [8]: inactive; Potency [9]: inactive; Potency [10]: inactive

Question: How did the outcome [1] turn out when `N#CC(c1ccc(Cl)cc1)c1c(Cl)cc(-n2ncc(=O)[nH]c2=O)cc1Cl` (configuration not stated) was run?
Answer: inactive

Question: What about the Potency [2] of the same molecule?
Answer: inactive

Question: What about the Potency [3] of the same molecule?
Answer: inactive

Question: And the Potency [4]?
Answer: inactive

Question: What about the Potency [5] of the same molecule?
Answer: inactive

Question: What about the outcome [6] of the same molecule?
Answer: inactive

Question: What about the Potency [7] of the same molecule?
Answer: inactive

Question: And the outcome [8]?
Answer: inactive

Question: And the Potency [9]?
Answer: inactive

Question: And the Potency [10]?
Answer: inactive

Question: What does the source list for `NS(=O)(=O)c1cc(Cl)c(Cl)c(S(N)(=O)=O)c1`?
Answer: outcome [1]: inactive; Potency [2]: inactive; Potency [3]: inactive; Potency [4]: inactive; Potency [5]: inactive; outcome [6]: inactive; Potency [7]: inactive; outcome [8]: inactive; Potency [9]: inactive; Potency [10]: inactive

Question: For `COc1c(C)c2c(c(O)c1CC=C(C)CCC(=O)OCCN1CCOCC1)C(=O)OC2`, which Potency [2] is on record?
Answer: 8.91 µM (active)

Question: What about the Potency [3] of the same molecule?
Answer: 7.08 µM (active)

Question: And the Potency [4]?
Answer: 7.94 µM (active)

Question: And the Potency [5]?
Answer: 11.2 µM (active)

Question: What about the outcome [6] of the same molecule?
Answer: inactive

Question: What about the outcome [8] of the same molecule?
Answer: inactive

Question: What about the Potency [9] of the same molecule?
Answer: 5.01 µM (active)

Question: What about the Potency [10] of the same molecule?
Answer: 7.08 µM (active)

Question: `CC(C)CN(C[C@@H](O)[C@H](Cc1ccccc1)NC(=O)O[C@H]1CO[C@H]2OCC[C@H]21)S(=O)(=O)c1ccc(N)cc1` was tested. Which outcome [1] did it give?
Answer: inactive

Question: And the Potency [3]?
Answer: inactive

Question: And the Potency [4]?
Answer: inactive

Question: What about the outcome [6] of the same molecule?
Answer: inactive

Question: And the Potency [7]?
Answer: inactive

Question: And the outcome [8]?
Answer: inactive

Question: And the Potency [9]?
Answer: inactive

Question: And the Potency [10]?
Answer: inactive

Question: How did the Potency [2] turn out when `Clc1ccc(COC(Cn2ccnc2)c2ccc(Cl)cc2Cl)c(Cl)c1` (configuration not stated) was run?
Answer: 2.24 µM (active)

Question: What about the Potency [3] of the same molecule?
Answer: 1.41 µM (active)

Question: And the Potency [4]?
Answer: 2.82 µM (active)

Question: What about the Potency [5] of the same molecule?
Answer: 3.55 µM (active)

Question: What about the Potency [7] of the same molecule?
Answer: 2.56 µM (active)

Question: And the outcome [8]?
Answer: inactive

Question: And the Potency [9]?
Answer: 2.82 µM (active)

Question: And the Potency [10]?
Answer: 3.98 µM (active)

Question: What does the source list for `CN1CC(=O)N2C(Cc3c([nH]c4ccccc34)[C@H]2c2ccc3c(c2)OCO3)C1=O` (some centres not stated)?
Answer: outcome [1]: inactive; Potency [2]: inactive; Potency [4]: inactive; Potency [5]: inactive; outcome [6]: inactive; Potency [7]: inactive; outcome [8]: inactive; Potency [9]: inactive; Potency [10]: inactive

Question: Which results are given for `CN1CCN2c3ncccc3Cc3ccccc3C2C1` (configuration not stated)?
Answer: outcome [1]: inactive; Potency [4]: inactive; outcome [6]: inactive; outcome [8]: inactive; Potency [9]: inactive; Potency [10]: inactive

Question: For `N#Cc1c(N(CC(=O)O)CC(=O)O)sc(C(=O)O)c1CC(=O)O`, which outcome [1] is on record?
Answer: inactive

Question: What about the Potency [2] of the same molecule?
Answer: inactive

Question: What about the Potency [3] of the same molecule?
Answer: inactive

Question: What about the Potency [4] of the same molecule?
Answer: inactive

Question: What about the Potency [5] of the same molecule?
Answer: inactive

Question: And the outcome [6]?
Answer: inactive

Question: What about the Potency [7] of the same molecule?
Answer: inactive

Question: And the outcome [8]?
Answer: inactive

Question: And the Potency [9]?
Answer: inactive

Question: And the Potency [10]?
Answer: inactive

Question: How did the outcome [1] turn out when `C=C1c2cccc(O)c2C(O)=C2C(=O)[C@@]3(O)C(O)=C(C(N)=O)C(=O)[C@@H](N(C)C)[C@@H]3[C@@H](O)[C@H]12` was run?
Answer: inactive

Question: What about the Potency [2] of the same molecule?
Answer: inactive

Question: What about the Potency [4] of the same molecule?
Answer: inactive

Question: And the Potency [5]?
Answer: inactive

Question: What about the outcome [6] of the same molecule?
Answer: inactive

Question: And the Potency [7]?
Answer: inactive

Question: And the outcome [8]?
Answer: inactive

Question: What about the Potency [9] of the same molecule?
Answer: inactive

Question: What about the Potency [10] of the same molecule?
Answer: inactive

Question: Which outcome [1] does the source give for `COc1ccnc(CS(=O)c2nc3ccc(OC(F)F)cc3[nH]2)c1OC` (configuration not stated) here?
Answer: inactive

Question: What about the Potency [2] of the same molecule?
Answer: inactive

Question: And the Potency [3]?
Answer: inactive

Question: What about the Potency [4] of the same molecule?
Answer: inactive

Question: What about the Potency [5] of the same molecule?
Answer: inactive

Question: What about the outcome [6] of the same molecule?
Answer: inactive

Question: And the outcome [8]?
Answer: inactive

Question: What about the Potency [9] of the same molecule?
Answer: inactive

Question: And the Potency [10]?
Answer: inactive

Question: For `O=C(O)c1nc(=O)[nH]c(=O)[nH]1`, which outcome [1] is on record?
Answer: inactive

Question: What about the Potency [2] of the same molecule?
Answer: inactive

Question: And the Potency [3]?
Answer: inactive

Question: And the Potency [4]?
Answer: inactive

Question: What about the Potency [5] of the same molecule?
Answer: inactive

Question: What about the outcome [6] of the same molecule?
Answer: inactive

Question: And the Potency [7]?
Answer: inactive

Question: What about the outcome [8] of the same molecule?
Answer: inactive

Question: What about the Potency [9] of the same molecule?
Answer: inactive

Question: And the Potency [10]?
Answer: inactive
